Holding throughout (assay): DAPPL (digital affinity profiling via proximity ligation, sequencing); 10 mM Tris-HCl pH 7.5, 50 mM NaCl, 1 mM DTT, 4% glycerol, room temperature, 30 min; GST-TFs on glutathione beads, 16-mer random dsDNA library, 0.1% formaldehyde crosslink after washing; high values mean tight binding
What all share (conditions): protein: recombinant; tags: N-terminal GST; dsDNA, one strand shown

One experiment concerns the target T1, ERF (Homo sapiens, UniProt P50548 1-548).
T1 sequence: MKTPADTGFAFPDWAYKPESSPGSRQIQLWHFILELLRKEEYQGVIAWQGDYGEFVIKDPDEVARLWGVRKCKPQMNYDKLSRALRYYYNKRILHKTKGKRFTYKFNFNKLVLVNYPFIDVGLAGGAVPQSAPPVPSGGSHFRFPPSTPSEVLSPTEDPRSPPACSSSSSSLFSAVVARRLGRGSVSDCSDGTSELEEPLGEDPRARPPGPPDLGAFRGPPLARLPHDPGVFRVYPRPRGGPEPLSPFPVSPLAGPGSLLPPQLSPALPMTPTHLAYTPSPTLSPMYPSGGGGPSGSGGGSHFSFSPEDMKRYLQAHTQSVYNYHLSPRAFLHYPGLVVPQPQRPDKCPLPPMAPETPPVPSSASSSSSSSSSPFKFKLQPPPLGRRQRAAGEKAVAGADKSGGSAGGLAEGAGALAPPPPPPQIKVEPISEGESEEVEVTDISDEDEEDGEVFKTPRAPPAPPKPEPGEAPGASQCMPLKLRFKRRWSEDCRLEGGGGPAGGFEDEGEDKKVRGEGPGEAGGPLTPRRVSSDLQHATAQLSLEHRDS
In outline:
(§1)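 Each value of binding signal is a hexamer's read frequency for a factor divided by the same hexamer's frequency in the tag-only sample. Barcoded, bead-captured GST fusions of human transcription factors made in yeast were pooled with that sample and incubated with 200 nmole of a random double-stranded 16-mer DNA library in Tris/NaCl/DTT/glycerol buffer at room temperature for 30 min. Washing, 0.1% formaldehyde crosslinking, proximity ligation, PCR and Illumina NextSeq500 sequencing followed.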

For another experiment, the target named is T2, ETV3L (Homo sapiens, UniProt Q6ZN32 1-361).
T2 sequence: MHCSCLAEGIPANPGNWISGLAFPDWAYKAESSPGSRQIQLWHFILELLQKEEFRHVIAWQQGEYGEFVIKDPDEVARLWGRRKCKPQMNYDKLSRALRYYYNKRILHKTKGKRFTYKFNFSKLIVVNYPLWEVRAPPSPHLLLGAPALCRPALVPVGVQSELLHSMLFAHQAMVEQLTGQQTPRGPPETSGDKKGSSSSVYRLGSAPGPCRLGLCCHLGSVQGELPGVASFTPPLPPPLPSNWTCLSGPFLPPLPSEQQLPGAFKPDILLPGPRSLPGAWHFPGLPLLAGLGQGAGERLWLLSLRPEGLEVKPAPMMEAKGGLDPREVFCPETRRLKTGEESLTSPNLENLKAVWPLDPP
In outline:
as §1

The next experiment has as its target T3, ETS2 (Homo sapiens, UniProt P15036 1-469).
T3 sequence: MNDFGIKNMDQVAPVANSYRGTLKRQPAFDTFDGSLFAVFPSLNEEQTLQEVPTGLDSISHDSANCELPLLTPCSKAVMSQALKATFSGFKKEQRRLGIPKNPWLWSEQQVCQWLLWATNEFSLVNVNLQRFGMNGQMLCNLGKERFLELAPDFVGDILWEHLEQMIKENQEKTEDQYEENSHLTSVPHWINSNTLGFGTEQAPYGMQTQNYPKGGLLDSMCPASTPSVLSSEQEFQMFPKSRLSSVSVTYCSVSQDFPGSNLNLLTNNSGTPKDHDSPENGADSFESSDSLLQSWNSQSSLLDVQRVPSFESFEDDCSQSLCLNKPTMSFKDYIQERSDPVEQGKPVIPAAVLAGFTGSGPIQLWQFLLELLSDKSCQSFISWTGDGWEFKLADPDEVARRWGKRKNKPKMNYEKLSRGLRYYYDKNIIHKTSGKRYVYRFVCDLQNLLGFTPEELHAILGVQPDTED
In outline:
as §1

The next experiment has as its target T4, SPDEF (Homo sapiens, UniProt O95238 1-335).
T4 sequence: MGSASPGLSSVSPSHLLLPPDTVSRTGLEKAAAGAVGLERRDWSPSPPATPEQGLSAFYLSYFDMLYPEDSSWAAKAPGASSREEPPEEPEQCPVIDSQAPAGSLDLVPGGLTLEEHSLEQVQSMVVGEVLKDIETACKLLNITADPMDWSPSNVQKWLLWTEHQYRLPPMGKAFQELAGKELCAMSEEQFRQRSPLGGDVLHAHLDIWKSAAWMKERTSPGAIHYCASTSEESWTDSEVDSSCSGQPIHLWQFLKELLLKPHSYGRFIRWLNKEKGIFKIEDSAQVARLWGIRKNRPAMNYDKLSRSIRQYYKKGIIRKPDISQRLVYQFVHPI
Put shortly:
as §1

For the next experiment, the target named is T5, ETV7 (Homo sapiens, UniProt Q9Y603 1-341).
T5 sequence: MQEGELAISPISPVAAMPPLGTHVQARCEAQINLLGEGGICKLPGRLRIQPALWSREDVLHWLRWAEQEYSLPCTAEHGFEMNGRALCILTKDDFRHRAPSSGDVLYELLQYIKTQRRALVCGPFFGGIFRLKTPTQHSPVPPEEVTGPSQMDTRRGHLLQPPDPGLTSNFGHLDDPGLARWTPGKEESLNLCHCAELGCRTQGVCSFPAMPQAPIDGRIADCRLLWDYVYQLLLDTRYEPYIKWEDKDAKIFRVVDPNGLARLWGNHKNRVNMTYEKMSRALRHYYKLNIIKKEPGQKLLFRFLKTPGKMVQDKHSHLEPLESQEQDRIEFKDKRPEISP
Put shortly: as §1

The next experiment addresses T6, ELF5 (Homo sapiens, UniProt Q9UKW6-2 1-255).
T6 sequence: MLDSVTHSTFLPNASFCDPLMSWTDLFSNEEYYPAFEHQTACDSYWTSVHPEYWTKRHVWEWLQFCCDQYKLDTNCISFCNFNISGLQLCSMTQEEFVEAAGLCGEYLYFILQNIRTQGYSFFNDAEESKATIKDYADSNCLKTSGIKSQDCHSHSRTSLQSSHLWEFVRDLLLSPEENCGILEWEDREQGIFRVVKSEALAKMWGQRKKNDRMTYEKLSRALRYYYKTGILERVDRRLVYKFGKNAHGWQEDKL
Put shortly:
as §1

In the next experiment the target is T7, ETV3 (Homo sapiens, UniProt P41162-2 1-143).
T7 sequence: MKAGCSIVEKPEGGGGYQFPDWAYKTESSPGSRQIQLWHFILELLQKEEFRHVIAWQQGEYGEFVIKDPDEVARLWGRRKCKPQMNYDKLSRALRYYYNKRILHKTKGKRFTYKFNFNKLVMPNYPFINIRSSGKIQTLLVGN
Put shortly: as §1

The next experiment deals with ETV6 (Homo sapiens, UniProt P41212 1-452). Put shortly: as §1
ETV6, sequence (P41212 whole entry): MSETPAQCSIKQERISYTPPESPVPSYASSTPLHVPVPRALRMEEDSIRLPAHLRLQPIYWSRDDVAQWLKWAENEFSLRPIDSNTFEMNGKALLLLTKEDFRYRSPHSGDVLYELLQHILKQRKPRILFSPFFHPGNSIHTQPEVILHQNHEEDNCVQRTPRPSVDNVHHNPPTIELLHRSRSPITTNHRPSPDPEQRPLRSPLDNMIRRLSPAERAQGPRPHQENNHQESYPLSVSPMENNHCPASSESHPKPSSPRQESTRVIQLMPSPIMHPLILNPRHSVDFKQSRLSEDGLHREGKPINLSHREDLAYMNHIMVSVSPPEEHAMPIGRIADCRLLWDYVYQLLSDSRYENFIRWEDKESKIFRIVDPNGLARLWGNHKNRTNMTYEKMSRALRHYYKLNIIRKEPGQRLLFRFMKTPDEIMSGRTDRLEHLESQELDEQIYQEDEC

On to TACATC, for which the binding signal in the experiment with ERF is 1.63 fold enrichment (6-mer frequency, TF over GST control); with ETV3L, 1.55 fold enrichment (6-mer frequency, TF over GST control); with ETS2 it was 1.66 fold enrichment (6-mer frequency, TF over GST control); with SPDEF it was 2.97 fold enrichment (6-mer frequency, TF over GST control); with ETV7 it was 1.59 fold enrichment (6-mer frequency, TF over GST control); with ELF5, 1.81 fold enrichment (6-mer frequency, TF over GST control). The binding signal was 1.68 fold enrichment (6-mer frequency, TF over GST control) in the experiment with ETV3 and 1.57 fold enrichment (6-mer frequency, TF over GST control) with ETV6.

Turning to CACCTT, the binding signal with ERF was 1.33 fold enrichment (6-mer frequency, TF over GST control); with ETV3L it was 1.14 fold enrichment (6-mer frequency, TF over GST control); in the experiment with ETS2 it was 1.24 fold enrichment (6-mer frequency, TF over GST control); in the experiment with SPDEF, 1.31 fold enrichment (6-mer frequency, TF over GST control); with ETV7 it was 1.12 fold enrichment (6-mer frequency, TF over GST control); with ELF5, 1.21 fold enrichment (6-mer frequency, TF over GST control). The binding signal with ETV3 is 1.31 fold enrichment (6-mer frequency, TF over GST control); with ETV6, 1.25 fold enrichment (6-mer frequency, TF over GST control).

Take GCTCTT: the binding signal with ERF was 1.5 fold enrichment (6-mer frequency, TF over GST control); with ETV3L, 1.73 fold enrichment (6-mer frequency, TF over GST control); in the experiment with ETS2, 1.41 fold enrichment (6-mer frequency, TF over GST control); in the experiment with SPDEF, 1.34 fold enrichment (6-mer frequency, TF over GST control); in the experiment with ETV7 it was 1.56 fold enrichment (6-mer frequency, TF over GST control); with ELF5, 1.52 fold enrichment (6-mer frequency, TF over GST control). Moreover, the binding signal with ETV3 was 1.48 fold enrichment (6-mer frequency, TF over GST control); with ETV6 it was 1.45 fold enrichment (6-mer frequency, TF over GST control).

With AATTCT, the binding signal in the experiment with ERF is 1.33 fold enrichment (6-mer frequency, TF over GST control); with ETV3L it was 1.29 fold enrichment (6-mer frequency, TF over GST control); with ETS2, 1.29 fold enrichment (6-mer frequency, TF over GST control); with SPDEF, 1.23 fold enrichment (6-mer frequency, TF over GST control); in the experiment with ETV7 it was 1.26 fold enrichment (6-mer frequency, TF over GST control); in the experiment with ELF5 it was 1.22 fold enrichment (6-mer frequency, TF over GST control). Further, the binding signal was 1.25 fold enrichment (6-mer frequency, TF over GST control) with ETV3 and 1.25 fold enrichment (6-mer frequency, TF over GST control) with ETV6.

For TTTGTC, the binding signal with ERF is 1.23 fold enrichment (6-mer frequency, TF over GST control); in the experiment with ETV3L it was 1.32 fold enrichment (6-mer frequency, TF over GST control); with ETS2, 1.24 fold enrichment (6-mer frequency, TF over GST control); with SPDEF it was 1.14 fold enrichment (6-mer frequency, TF over GST control); with ETV7 it was 1.35 fold enrichment (6-mer frequency, TF over GST control); with ELF5 it was 1.22 fold enrichment (6-mer frequency, TF over GST control). The binding signal with ETV3 is 1.29 fold enrichment (6-mer frequency, TF over GST control); with ETV6 it was 1.17 fold enrichment (6-mer frequency, TF over GST control).

As for ACGGCC, the binding signal with ERF was 1.02 fold enrichment (6-mer frequency, TF over GST control); with ETV3L, 1.13 fold enrichment (6-mer frequency, TF over GST control); with ETS2, 1.1 fold enrichment (6-mer frequency, TF over GST control); with SPDEF, 1.17 fold enrichment (6-mer frequency, TF over GST control); in the experiment with ETV7 it was 1.13 fold enrichment (6-mer frequency, TF over GST control); in the experiment with ELF5 it was 1.02 fold enrichment (6-mer frequency, TF over GST control). For the same sequence, the binding signal with ETV3 is 1.13 fold enrichment (6-mer frequency, TF over GST control); in the experiment with ETV6, 1.08 fold enrichment (6-mer frequency, TF over GST control).

As to CTAAAT, the binding signal with ERF is 1.35 fold enrichment (6-mer frequency, TF over GST control); with ETV3L it was 1.43 fold enrichment (6-mer frequency, TF over GST control); with ETS2, 1.38 fold enrichment (6-mer frequency, TF over GST control); with SPDEF it was 1.31 fold enrichment (6-mer frequency, TF over GST control); in the experiment with ETV7, 1.34 fold enrichment (6-mer frequency, TF over GST control); with ELF5, 1.25 fold enrichment (6-mer frequency, TF over GST control). The binding signal with ETV3 is 1.4 fold enrichment (6-mer frequency, TF over GST control); in the experiment with ETV6, 1.3 fold enrichment (6-mer frequency, TF over GST control).

Take AAGAAC: the binding signal in the experiment with ERF is 1.08 fold enrichment (6-mer frequency, TF over GST control); in the experiment with ETV3L it was 1.13 fold enrichment (6-mer frequency, TF over GST control); with ETS2, 1.18 fold enrichment (6-mer frequency, TF over GST control); with SPDEF it was 1.23 fold enrichment (6-mer frequency, TF over GST control); in the experiment with ETV7, 1.25 fold enrichment (6-mer frequency, TF over GST control); with ELF5, 1.21 fold enrichment (6-mer frequency, TF over GST control). For the same sequence, the binding signal is 1.11 fold enrichment (6-mer frequency, TF over GST control) with ETV3 and 1.27 fold enrichment (6-mer frequency, TF over GST control) with ETV6.

The record behind these values is paper PMC7862700, “An all-to-all approach to the identification of sequence-specific readers for epigenetic DNA modifications on cytosine”.
